# From PubChem BioAssay AID493201 (National Center for Advancing Translational Sciences (NCATS), 2011)
# Records with an inconclusive call do not appear. Where a call stands in place of a potency, no number is given. Activity calls are given as the source filed them. The call rests on the fitted dose curve; in most records, active means well fitted activation curve with a large enough effect; inconclusive means small, poorly fitted or top-dose-only effect; inactive means no such curve, though single readings can be large or run the other way.
# Test: qHTS Assay for Identifying a Potential Treatment of Ataxia-Telangiectasia: Secondary assay (no NCS) hit validation;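 further: phosphorylated KAP1 signal as a proxy for ATM-like kinase activity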
# Conditions: A-T patient fibroblasts, AlphaLISA, no DNA damage added, 90 min; series mostly up to 76.9 µM
# Method in brief: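 hTERT-immortalized A-T patient fibroblasts (F2112), 500 cells/well, exposed to compounds at up to 76.7 uM final without NCS at 37C. KAP-1 phosphorylation measured by AlphaLISA after lysis and 6 h detection at 25C.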
# Potency means the concentration at half of the fitted maximal effect.
row,SMILES,Potency
1,O=C(N/N=C/c1cccc2ccccc12)c1cccnc1,inactive
2,CC1CC(C)CN(S(=O)(=O)c2ccc(C(=O)NCCCn3ccnc3)cc2)C1 (stereo not given),inactive
3,CCC(=O)NC1=C(Cl)C(=O)C(NC(=O)CC)=C(Cl)C1=O,inactive
4,CC(C)(C)C1CCC2(CC1)SCC(=O)N2c1ccccc1 (stereo not given),inactive
5,COc1ccc(CCn2c(S)nc3ccccc3c2=O)cc1,41.2 µM (active)
6,CC(C)OP(=O)(OC(C)C)C(O)c1ccc(N(C)C)cc1 (stereo not given),9.23 µM (active)
7,O=C(O)CCCN1C(=O)/C(=C/C=C/c2ccco2)SC1=S,inactive
8,COc1ccc(N2CCN(C(=O)c3cc4cc(Cl)ccc4[nH]3)CC2)cc1,inactive
9,COc1ccc(C(CNC(=O)C(Cc2ccccc2)NC(N)=O)N(C)C)cc1 (stereo not given),inactive
10,CC(C)c1ccc(C(C(=O)NC2CCCCC2)N(C(=O)c2ccccn2)c2cccnc2)cc1 (stereo not given),inactive
11,COc1ccccc1[C@H]1C(c2cccc(Cl)c2)=NN(c2ccccc2)[C@@H]1CO,inactive
12,COc1cccc(CNCc2ccc(OC)c3ccccc23)c1OC,inactive
13,CC(=O)/C(N=Nc1nc2c([nH]1)c(=O)n(C)c(=O)n2C)=C(\C)O,inactive
14,Cc1ccc(NC(=O)NC(=O)N(C(C)C)S(C)(=O)=O)nc1,inactive
15,COc1cc(CCC(C)NCc2ccccc2)ccc1O (stereo not given),inactive
16,COC(=O)Cc1ccc(NC(=S)NCCSc2ccc(Cl)cc2)cc1,inactive
17,CCN(CC)c1ccc2c(Cl)c(Br)c(=O)oc2c1,inactive
18,C=CCOC(=O)C1=C[C@H](c2coc3ccccc3c2=O)C[C@H](OCc2ccc(CO)cc2)O1,inactive

row,SMILES,Potency
1,N#Cc1c2c(c(-n3cnc4ccccc43)n3c1nc1ccccc13)CCC2,inactive
2,Cc1nnc(SCC(=O)NC(=O)Nc2ccc3c(c2)OCCO3)n1N,inactive
3,CC(C)(CO)NC(=O)c1ccc2c(c1)C(=O)c1ccccc1-2,inactive
4,CCCc1nn(C)c(C(=O)Nc2ccc(C(C)(C)C)cc2)c1Cl,inactive
5,COc1ccc(NC(=O)C2CC2)cc1OC1CCCC1,inactive
6,CCOC(=O)C1=C(C)N(c2ccc(OC)cc2)C(=O)/C1=C\c1ccc(O)c(OCC)c1,inactive
7,CCn1c(=NC(=O)CN2C(=O)CCC2=O)sc2c(OC)ccc(OC)c21,0.923 µM (active)
8,CC(C)CNS(=O)(=O)c1cc(C(=O)O)c(Cl)cc1Cl,inactive
9,COc1ccc(C(=O)/C=C/C(=O)N(CC(=O)NC2CCCCC2)Cc2ccccc2)c(O)c1,inactive
10,Cc1cc(C)c2c(Cn3ccnc3)cc(=O)oc2c1,inactive
11,CCCc1ccc(S(=O)(=O)Nc2ccc(C)c(NS(C)(=O)=O)c2)cc1,inactive
12,CCn1nc(C)c(CNC(=O)c2cc(COc3ccc(F)cc3Cl)on2)c1C,inactive
13,COc1ccc2nc(C)cc(Nc3ccc(C(=O)O)cc3)c2c1,inactive
14,N#CCN1C(=O)C(=O)N(Cc2cccc(Cl)c2)C1=O,inactive
15,COc1ccccc1C(=O)NC(=O)Nc1cccc(Cl)c1,inactive
16,Cc1ccc(NC(=O)CSc2nnc([C@H](C)NC(=O)OC(C)(C)C)o2)c(C)c1,inactive
17,COC(=O)c1ccc2[nH]c3cccc(/C(=C/c4ccccc4)c4ccccc4)c3c2c1,inactive
